Measurements: PubChem BioAssay (Tox21)
Activity calls are given as the source filed them. Where a call stands in place of a potency, no number is given. The call rests on the fitted dose curve; in most records, active means well fitted curve in the direction sought with a large enough effect in the repeat runs; inconclusive means weak or mixed curves; inactive means flat fitted curve, though single readings scatter.

Experiment: qHTS assay to test for compound auto fluorescence at 460 nm (blue) in HEK293 cells (AID 720678)
Conditions: blue autofluorescence 405/460 nm; series mostly up to 91.3 µM
Method in brief: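 Cells were seeded and left to adhere for 4-5 hr at 37C. Compounds were then pin-transferred. After an overnight incubation at 37C under 5% CO2, intrinsic fluorescence at 405/460 nm was measured and referenced to triamterene.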

| Structure (SMILES) | Potency | fluorescence, % of triamterene |
| --- | --- | --- |
| CCCCNS(=O)(=O)c1ccc(C)cc1 | inactive | – |
| CCCCCCCCCCCCCC[N+](C)(C)C | inactive | – |
| O=C(Oc1ccccc1)Oc1ccccc1 | inactive | – |
| OC1CCCc2ccccc21 (stereo not given) | inactive | – |
| OC[C@H]1O[C@H](O[C@H]2O[C@H](CO)[C@@H](O)[C@H](O)[C@H]2O)[C@H](O)[C@@H](O)[C@@H]1O | inactive | – |
| CC(C)CCCCCOC(=O)CCS | inactive | – |
| CCC(COC(=O)CCS)(COC(=O)CCS)COC(=O)CCS | inactive | – |
| COC(=O)Nc1nc2ccc(C(=O)c3ccccc3)cc2[nH]1 | – | 0.0612% [at 18.6 µM] (inactive) |
| CC(=O)OCC=C(C)C | inactive | – |
| CCCCCCOC(=O)C(C)CC (stereo not given) | inactive | – |
| COC(=O)c1ccccc1C | inactive | – |
| CN(C)Cc1cc(C(C)(C)C)c(O)c(C(C)(C)C)c1 | inactive | – |
| CC/C=C\CCCCCO | inactive | – |
| Cc1ccc(N/N=c2\c(=O)cc/c(=N\Nc3ccc(S(=O)(=O)O)cc3)c2=O)c(C)c1 | inactive | – |
| O=C(/C=C/c1ccccc1)OC/C=C/c1ccccc1 | inactive | – |
| CCC(=O)OC(=O)CC | inactive | – |
| COc1cc(S(=O)(=O)O)c(C)cc1N=Nc1c(O)ccc2cc(S(=O)(=O)O)ccc12 | inactive | – |
| O=[N+]([O-])c1cccc(C(F)(F)F)c1 | inactive | – |
| CCO[Si](OCC)(OCC)OCC | inactive | – |
| Cc1ccc(-c2ccccc2)cc1 | inactive | – |
| ClCCl | inactive | – |
| CN1CCCCC1CCN1c2ccccc2Sc2ccc(S(C)=O)cc21 (stereo not given) | inactive | – |
| C[Si](Cl)(c1ccccc1)c1ccccc1 | inactive | – |
| NC(=S)NC(N)=S | inactive | – |
| O=C(O)[C@H](O)[C@@H](O)[C@H](O[C@@H]1O[C@H](CO)[C@H](O)[C@H](O)[C@H]1O)[C@H](O)CO | – | 0.228% [at 18.6 µM] (inactive) |
